The source of these data is ChEMBL document CHEMBL4513216, “Probing the Open Global Health Chemical Diversity Library for Multistage-Active Starting Points for Next-Generation Antimalarials” (ACS Infect Dis, 2020).

SMILES strings stand for the structures. Screen size: about 65,000 compounds; about 2,100 (3.2%) showed an effect of 50% or more. The median lay at about -52%. The sample as a whole holds a higher share of strong results than the screen did.

The subject of the experiment is Plasmodium falciparum. Briefly: Screen against P. falciparum Asexual Blood Stage (ABS), at 5uM. The format is functional, Dd2. The conditions noted are these: tested at 5 uM.
As for `COc1ccccc1CC(=O)N1CCN(Cc2ccco2)C[C@@H]1C`, the INHIBITION was -101%.
`CCOC(=O)N1CCC2(CCNC2)C1` (stereo not given): the INHIBITION is -85.4%.
`Cc1ccnc(OC[C@@]23CCO[C@@H]2CCN(C2CCC2)C3)n1`: the INHIBITION was determined as -9.15%.
Under `COCCN1CCN(c2ccc(C)nn2)Cc2cccnc21` stands -2.72%.
As to `N#Cc1ccc(NCCc2n[nH]c(=O)[nH]2)cc1Cl`, the INHIBITION was -36.1%.
Under `O=C(c1ccccc1)N1CCOC2CNCC[C@H]21` (stereo not given in full) stands -28.1%; under `Cc1cc(CNC(=O)CCc2ccc(S(N)(=O)=O)cc2)no1`, -28.2%.
`CN1C(Cn2cccn2)C[C@@H]2CN(Cc3ccccn3)CC[C@@H]21` (stereo not given in full): the INHIBITION is listed as 41.6%.
The result for `CC1(C)CC2(CCO1)NC(=O)c1cc(Br)ccc1-n1nnnc12` (stereo not given) reads -59.6%.
As to `CC(Cn1ccnc1)NS(=O)(=O)c1ccc(C#N)c(Cl)c1` (stereo not given), the INHIBITION is on record as -24.8%.
As to `COCC1CN(c2ccc(C#N)c(Cl)c2)CCO1` (stereo not given), the INHIBITION came out at -35.5%.
For the molecule `C[C@H]1C[C@@H]2CCN(Cc3ccco3)C[C@H]2O1`, the INHIBITION turned out to be -32%.
The result for `c1cncc(OC[C@]23COC[C@H]2CN(C2CCOCC2)C3)c1` reads -10.4%.
Turning to `CN(CCc1ccccc1)Cc1nc2c(cnn2C)c(=O)[nH]1`, the INHIBITION came out at -38.8%.
With `CCN(CC)CCNC(=O)c1ccc(-n2ccc3ccccc32)s1`, the INHIBITION was 90.5%.
`Cc1cc(C)nc(N2CCCC2c2cccnc2)n1` (stereo not given): the INHIBITION was 0.584%.
Under `COC(=O)N1CC2(CCNCC2)c2cc(Cl)ccc21` stands 13.1%; under `Cc1cn2c(n1)C(CNCc1cccc3c1OCO3)CCC2` (stereo not given), 82.1%.
The result for `NC1CCc2nc(-c3ccncc3)nc(Nc3cccc(F)c3)c2C1` (stereo not given) reads 84.2%.
Regarding `FC1(F)CCNCC12CCN(c1ncccn1)C2` (stereo not given), the INHIBITION was 19.8%.
As to `CCCN1C[C@@H]2CC[C@H]1CN(C(=O)Cn1c(C)cc(C)nc1=O)C2`, the INHIBITION is on record as -79.2%.
As to `NCC1[C@H]2CN(CCc3ccccc3)C[C@@H]12` (stereo not given in full), the INHIBITION is 86.8%.
For `O=C(N1CCOCC1)[C@@]12CCO[C@@H]1CCN(Cc1ccncc1)C2`, the INHIBITION is -39.7%.
The result for `c1cnc(N2CCOCC3(CN(Cc4cc[nH]n4)CCO3)C2)nc1` (stereo not given) reads -54.7%; that for `CCn1ccnc1CN1CCCN(C(=O)Cc2ccc(C)nc2)CC1`, -85.3%; that for `COCc1cn(C[C@H]2C[C@@H]3CCN2C[C@@H]3C(=O)N2CCOCC2)nn1`, -65.4%.
The result for `O=C1Nc2ccccc2CC12CCCN2Cc1cccnc1` (stereo not given) reads -69.2%; that for `CN(C)[C@@H]1CCN(C(=O)Cc2ccc(F)cc2)[C@H]1Cc1ccncc1`, 5.44%.
Consider `Cc1cccc(-c2ncc(CNC(C)Cc3ccncc3)cn2)c1` (stereo not given), for which the INHIBITION was -115%.
For `O=C1Nc2ccccc2C12CCN(Cc1nccs1)CC2`, the INHIBITION stood at -15.8%.
Under `c1cncc(OC[C@]23COC[C@H]2CN(C2CCC2)C3)c1` stands -4.29%.
Consider `O=S(=O)(NCCN1CC=CC1)c1ccc(Cl)cc1`, for which the INHIBITION is reported as 76.2%.
Under `CC(NCCN1CCC(N(C)C)CC1)c1ccc(Cl)s1` (stereo not given) stands 75.4%.
As to `Cc1cccc(CN2CCC(Cc3ccccc3F)CC2)n1`, the INHIBITION was determined as 94%.
With `Cc1cc(CN2CC[C@H]3C[C@@H](c4nc(C5CC5)cs4)O[C@@H]3C2)no1`, the INHIBITION was 6.98%.
The result for `CC(C)=CCN1C[C@@H]2CC[C@H]1CN(S(=O)(=O)c1cccnc1)C2` reads -10.7%; that for `Fc1ccc(CN2C[C@@H](OCc3ccccn3)[C@H]3COC[C@H]32)cc1`, -62.3%; that for `COc1cc(CNCC(O)c2ccc(F)c(F)c2)cc2c1OCO2` (stereo not given), 78.2%.
`CCOC(=O)N1CCC(NC(C)Cc2cc(C)n[nH]2)CC1` (stereo not given): the INHIBITION is recorded as -139%.
Under `Fc1ccccc1CC1CCN(Cc2ccccn2)CC1` stands 70.4%; under `CN1CCC(N2CCOC3(CCCC3)C2)C1=O` (stereo not given), -26.7%.
The result for `c1ccc(Sc2ccc3c(c2)OCO3)c(CNC2=NCCN2)c1` reads 83.7%; that for `Cc1ccc(C2(CN3CCN(Cc4cncn4C)CC3)CC2)cc1`, 73.2%; that for `Cc1ccsc1CN1C[C@@H]2CN(Cc3cccnc3)CCO[C@@H]2C1`, -28.4%.
The result for `Cc1nc(CC(=O)N2CCCC(N(C)Cc3ccccc3)C2)cs1` (stereo not given) reads -55.85%; that for `Fc1cnccc1CN1CCC2(CCNCC2)C1`, -66.9%; that for `CC(C)N1CCCC(C(=O)N2CCN(c3nsc4ccccc34)CC2)C1` (stereo not given), 70.4%.
Take `O=C(c1ccc(-n2cccn2)nc1)N1CCC(c2ccc(O)cc2)CC1`: the INHIBITION was found to be 75.1%.
In the case of `Cc1cccc(CN2C[C@@H]3CC[C@H]2CN(Cc2[nH]cnc2C)C3)n1`, the INHIBITION stood at 50.9%.
The result for `O[C@]12CCNC[C@H]1CN(c1ncccc1Cl)CC2` reads -135%.
